SNCA expr inh: Primary qHTS assay for inhibitors of alpha-synuclein gene (SNCA) expression. actives 0.17% (n = 140,000). Potency, µM (doses to about 57.2 µM), usual class: inhibitors. HEK-293 SNCA-luciferase knock-in, luminescence, 24 h; further: nearly all actives have a fitted effect of over 45% in size
KDM5B inh: Primary screen for KDM5B Histone Demethylases FDH-coupled qHTS. Lysine-specific demethylase 5B (Homo sapiens), Q9UGL1. KDM5B demethylase, FDH-coupled NADH fluorescence (FDH is formaldehyde dehydrogenase). Potency, µM (titrated, usually from 57.7 µM), most hits filed as inhibitors. actives 2.6% (n = 220,000). AID 1347165, 2019; further: nearly all actives have a fitted effect of over 70% in size
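Coupled FDH/NAD⁺ fluorescence readout. KDM5BΔAP 200 nM final; compound titration, 10 min RT preincubation; substrate mix 12.5 µM H3K4me3, 25 µM 2-OG, 50 µM Fe(II), 100 µM ascorbate, 0.25 mM NAD⁺, 0.25 U/mL FDH; ΔRFU over 30 min.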
IP6K1 inh: Primary qHTS assay for small molecule inhibitors of Inositol hexaphosphate kinase 1 (IP6K1); Inositol hexakisphosphate kinase 1 (Homo sapiens), Q92551; activity change, % (series mostly up to about 58 µM); IP6K1 kinase, ADP-Glo luminescence, 2 h; active compounds read low; actives 0.81% (n = 140,000); in the data active means activity change below about -25%
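ADP-Glo luminescence measures ADP made by human IP6K1 during a 2 h RT reaction with ATP/IP6 (mix at 1.3 mM/130 uM); top library doses 57.5 and 19.1 uM final.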
HEK293 viab: GF-AFC viability counterscreen for inhibitors of alpha-synuclein gene (SNCA) expression; HEK-293-SNCA-luc viability, GF-AFC fluorescence, 24 h; Potency, µM (titrated, usually from 57.1 µM), actives largely listed as cytotoxic; actives 0.12% (n = 150,000); AID 1671193, 2021; further: nearly all actives have a fitted effect of over 30% in size
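Cytotoxicity counterscreen: after 24 h compound treatment of genome-edited SNCA-luciferase HEK-293 cells, live-cell protease substrate GF-AFC read by fluorescence after 30 min; activity scaled between DMSO (0%) and medium-only (-100%), curves Hill-fitted.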
Numbers stand for hits; i = inactive; ? = inconclusive; nt = no result given; [ ] = dose if it differs, or a comment. Rows were chosen to be rich in hits. Some 2.8% of all compounds tested hit in one or more screens of this group. Unless noted, the call rests on the fitted dose curve; in most records, active means well fitted curve in the direction sought with a large enough effect; inconclusive means small, poorly fitted or top-dose-only effect, or another doubt; inactive means no such curve, though single readings can be large; an effect the other way counts as inactive or inconclusive.

SMILES | SNCA expr inh | KDM5B inh | IP6K1 inh | HEK293 viab
COc1ccc(-c2onc(C)c2C(=O)NCc2ccccc2C)cc1 | i | ? | i | i
O=C(CCC1CCCN(S(=O)(=O)c2ccccc2)C1)N1CCN(c2ccccn2)CC1 (configuration not stated) | i | 22.4µM | i | i
CN(C)CCNC(=O)c1ccc(-c2nnc3ccc(NC(=O)C4CCC4)cn23)cc1 | i | ? | i | i
COc1cc2nccc(Oc3ccc(NC(=O)Nc4ccc(F)cc4F)c(F)c3)c2cc1OC | i | nt | nt | i
CC(C)NC(=O)c1cc(-c2ccc(Cl)cc2Cl)nc2c1cnn2C | i | 89.1µM | i | i
COC(=O)C1=C(C)N=C2SC=C(CC(=O)NCC3CC3)N2C1c1ccccc1OC (configuration not stated) | i | ? | i | i
Cn1cc(C(=O)N2CCC3(CC2)CN(c2ncccn2)CC3CO)cn1 (configuration not stated) | i | 25.1µM | i | i
COc1cc(CNC(=O)c2cc(-c3cccc(N(C)C)c3)cc3ncn(C)c23)ccn1 | i | i | i | i
O=C(Cn1nc(-c2ccc(F)cc2)ccc1=O)NC1CCCc2c1[nH]c1ccccc21 (configuration not stated) | i | 14µM | i | i
CN(Cc1cccnc1)C(=O)CCC[C@H]1NC[C@@H]2C[C@H]1CN(Cc1ccccc1)C2 | i | ? | i | i
O=C(NCCN1CCOCC1)c1ccc(-c2ccc(N3CCSCC3)nc2)cc1 | i | 28µM | i | i
CCc1nccc(CN2CCC(c3nn(C)c(=O)n3CC)CC2)n1 | i | 15.8µM | i | i
Cc1ccc(-c2cccc(=O)o2)cc1 | nt | i | nt | nt
O=C(NC1CCCC1)c1ccc2c(c1)n(Cc1cccc(F)c1)c(=O)c1ccnn12 | i | ? | i | i
O=C(NCc1ccccn1)c1ccc(C2CCCCC2)cc1 | nt | i | nt | nt
COC(=O)[C@@H]1Cc2c([nH]c3ccccc23)[C@H]2C[C@@H](NC(C)C)C[C@@H](c3ccc(C)cc3)N21 | i | 28.2µM | i | i
COC(=O)[C@H](NC(=O)[C@@H]1[C@@H](NC(=O)Nc2ccc(F)cc2F)CCN1C(=O)CSC)C(C)C | i | i | i | i
CCCOCCCNC(=O)c1c(C)noc1-c1ccc2c(c1)OCO2 | i | 28.2µM | i | i
Cc1ccc(C(=O)NCc2cccnc2Oc2ccccc2F)c(=O)n1C | i | 28µM | i | i
C#CCNC(=O)c1cc(-c2ccc([S+](C)(=O)[O-])cc2)nc2c1cnn2C | i | 31.6µM | i | i
COCCN1CCNc2cc(Nc3cccc(N(C)C)c3)ncc2C1 | i | 35µM | i | i
Cc1ccsc1C(=O)NC1CCc2nn(CC3CC3)c(=O)n2CC1 (configuration not stated) | i | i | i | i
O=C1[C@@H]2C[C@@H](CN2Cc2ccnc3ccccc23)Oc2ccccc2N1CC1CC1 | i | 35.5µM | i | i
COc1ccc(C(=O)N2C[C@@H]3C[C@H](C2)c2c(/C=C/c4ccc(Cl)cc4)ccc(=O)n2C3)cc1 | i | ? | i | ?
N#Cc1cccc(C(=O)Nc2ccc([C@@H](O)[C@H]3COCC(=O)N3)cc2)c1 | i | i | i | i
SMILES | SNCA expr inh | KDM5B inh | IP6K1 inh | HEK293 viab
CC1(CCCCc2ccccc2)COc2ccc(C(=O)NC3CCOCC3)cc2N1 (configuration not stated) | ? | 35µM | i | i
Cc1cc(C(=O)NC(C)(C)c2ccc3c(c2)OCO3)on1 | nt | i | nt | nt
CN1[C@@H](CCC(=O)Nc2ccccc2)CNC(=O)[C@@H]2[C@H]1CCN2Cc1csnn1 | i | i | i | i
COCCNC(=O)c1cc(-c2ccccc2F)cc2c1OCCN2Cc1cccnc1 | i | 32µM | i | ?
C[C@]12CS(=O)(=O)C[C@H]1SC(=S)N2c1ccccc1 | nt | i | nt | nt
O=C1CC2CCCC(C1)N2C(=O)c1cccc2[nH]ccc12 | i | 35.5µM | i | i
Cc1ccc(C(=O)NCc2nnc3ccc(-c4ccc(Cl)cc4)nn23)s1 | ? | 15.8µM | i | i
O=C1Nc2ccc(/C=C/c3ccccc3)cc2C(=O)N2CC[C@H](NS(=O)(=O)c3cccs3)[C@@H]12 | ? | 31.6µM | i | i
NCCSCc1ccsc1 | nt | i | nt | nt
Cc1noc(C)c1-c1cc2cc(C(C)C)oc2c(-c2ccc(CO)cc2)n1 | i | 28.2µM | i | i
Cc1c(C)n(Cc2ccccc2)c2ccc(C(=O)OCCN(C)C)cc12 | i | nt | i | i
Cc1ccc2c(COC(=O)[C@H](C)NC(=O)c3ccccc3)cc(=O)oc2c1C | nt | i | nt | nt
COc1ccc(-c2onc(C)c2C(=O)NCCCCc2ccccc2)cc1 | i | i | i | i
COCCNC(=O)c1nc2sccn2c1-c1cccnc1 | i | nt | i | i
COc1cc(-c2onc(C)c2C(=O)NCCCCc2ccccc2)cc(OC)c1OC | i | 25.1µM | i | i
Cc1nn(-c2ccccc2[N+](=O)[O-])c(C)c1[C@@H]1C=C[C@@H](NCc2ccc(C(C)C)cc2)C1 | i | ? | i | 20µM
O=C(N[C@H]1CCN2C(=O)c3cc(-c4ccsc4)ccc3NC(=O)[C@H]12)c1cccs1 | i | ? | i | i
Cc1ccc(CNC(=O)CSc2ncc(-c3ccc(F)cc3)o2)cc1 | nt | i | nt | nt
O=C(CC1CCCC1)N1CC[C@@]2(O)CCN(Cc3ccccn3)C[C@H]2C1 | i | 25µM | i | i
Cc1cc(C(=O)N[C@H](C)c2c(-c3ccc(Cl)cc3)noc2C(=O)O)c(C)o1 | i | 28.2µM | i | i
COC[C@@H]1CN(c2ncccn2)C[C@H]1C(=O)NCCn1cccn1 | i | 20µM | i | i
O=C(CSc1nc(-c2cccc(Cl)c2)cc(=O)[nH]1)Nc1oncc1-c1ccccc1 | nt | i | nt | nt
CCO[C@H]1CN(C(=O)c2nc3ccccc3[nH]c2=O)C[C@@H]1O | i | 25µM | i | i
Cc1ccccc1-c1[nH]nc2ncc(-c3ccnn3C)nc12 | i | 35µM | i | i
Cc1ccc(C2(O)CCN(c3cc(C(F)(F)F)ccn3)CC2)nc1 | i | 25µM | i | i
Cc1ccc(C(=O)NCc2nnc3ccc(-c4ccccc4)nn23)s1 | i | ? | i | i
Brc1ccc(-c2ccnc3nc(-c4cccs4)nn23)cc1 | i | 7.9µM | i | i
C#CCNC(=O)c1cc(-c2ccc(Cl)nc2)nc2c1cnn2C | i | 100µM | i | i
O=C(Cc1ccc(Cl)cc1)NC1CCN(c2cc(-c3cccs3)[nH]n2)C1 (configuration not stated) | i | 8.9µM | i | i
COc1ccc(NC(=O)C2CCN(c3nc(-c4ccc(OC)c(OC)c4)no3)CC2)cc1Cl | i | i | i | i
